Compounds with a hit are over-represented: about 12% of the library has one in this group of screens.
SARS PLP yeast – inhibitors of SARS-CoV papain-like protease in yeast. 330,000 tested, 0.19% active. Potency, µM (series often up to 32.9 µM), usual class: activators. S. cerevisiae expressing SARS-CoV PLpro, growth rescue; calls by dose curve; note: nearly all actives have a fitted effect of over 55% in size
Pf growth 96h – P. falciparum growth inhibition at 96 hours | P. falciparum luciferase reporter growth, 96 h | Potency, µM (doses to about 28.7 µM), most hits filed as inhibitors | 320,000 tested, 6.9% active | AID 504834
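Readout is luminescence from an integrated firefly luciferase in P. falciparum. Red cells, 2% hematocrit and 0.05% parasitemia final, were cultured with compound through two parasite generations (96 hours) at 37 C, 5% CO2.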
AMA1 RON2 block – AMA1-RON2 (P. falciparum) interaction inhibition. AlphaScreen AMA1-biotinylated RON2 peptide binding. Potency, µM (top dose mostly 58.2 µM), hits mostly inhibitors. 360,000 tested, 0.2% active; note: nearly all actives have a fitted effect of over 45% in size
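AMA1 (3D7) with his tag at 25 nM final met compounds first, then biotinylated RON2 peptide at 25 nM; detection used donor plus acceptor beads, 10 µg/mL apiece, read by AlphaScreen after 30 min at room temperature.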
HCV inh – blocks hepatitis C virus | Huh7.5.1 HCVcc-Cre infection, luciferase reporter, 44 h | Potency, µM (highest dose often 41.8 µM), usual class: inhibitors | 340,000 tested, 3.4% active
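Infectious HCVcc-Cre (~0.5 moi) was added to cells just after compound, with cells seeded 4 h earlier at 1,000 per well. Luciferase activity after 44 h culture reported infection; substrate was incubated 15 min at room temperature before reading.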
Pf growth 48h – P. falciparum growth inhibition at 48 hours (one generation). 310,000 tested, 5.9% active. Potency, µM (doses to about 28.7 µM), most hits filed as inhibitors. P. falciparum luciferase growth in erythrocytes, 48 h
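First compound was added to culture medium, then infected red cells at 0.1% parasitemia and 2% hematocrit (final). After incubation at 37 C under 5% CO2, luciferase detection reagent was dispensed and light output recorded.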
NS1 inh – inhibitors of influenza NS1 protein function; AID 2326; 270,000 tested, 0.4% active; Potency, µM (series often up to 46.1 µM); calls by dose curve; note: actives are rising curves; nearly all actives have a fitted effect of over 50% in size
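S. cerevisiae expressing influenza A NS1, grown in glucose, washed, then diluted 1:100 into pH 6.0 -URA galactose medium with 23 nl compound. Growth recovery read as OD600; NS1-free strain serves as control.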
A number is an active result; – = inactive; ? = inconclusive; · = no result shown; [ ] = another dose, or the depositor's remark. Unless noted, calls come from the whole dose curve; as a rule, active = well fitted curve in the direction sought with a large enough effect; inconclusive = small, poorly fitted or top-dose-only effect, or another doubt; inactive = no such curve, though single readings can be large; an effect the other way counts as inactive or inconclusive.

SMILES	SARS PLP yeast	Pf growth 96h	AMA1 RON2 block	HCV inh	Pf growth 48h	NS1 inh
CC(=O)c1cccc(CN2CCC(CO)(CCOc3ccccc3)CC2)c1	–	?	–	–	–	–
O=C1CSC(c2ccc(F)cc2)N1c1nc2ccccc2s1 (configuration not stated)	–	10µM	–	–	–	–
CCOc1ccc(NC(=O)CN2C(=O)COc3ccc(S(=O)(=O)N4CCCCC4)cc32)cc1	–	–	–	?	?	–
Cc1cccc(OCC(O)Cn2c(=N)n(Cc3ccccc3)c3ccccc32)c1 (configuration not stated)	–	5.2µM	–	?	5.9µM	–
CC(C)OC(=O)c1c2nc3ccccc3nc2n2c1[nH]c(=O)c1ccccc12	–	6.6µM	·	–	–	–
CNc1cc(C)nc(-n2nc(C)cc2C)n1	–	4.7µM	–	–	8.3µM	–
Cc1cccc(NC(=S)N2CCC(N(C)CC3CCCO3)CC2)c1 (configuration not stated)	–	?	–	–	–	·
COc1ccc(OC)c(NC(=O)CSc2ncccn2)c1	–	–	–	–	·	–
COc1ccc(N2CCN(Cc3cc(=O)oc4cc(C)c(Cl)c(C)c34)CC2)cc1	–	–	–	–	4.15µM	–
CC1CCCCN1C(=O)C1COc2ccccc2O1 (configuration not stated)	–	–	–	–	–	–
CCN(Cc1ccccc1)C(=O)CN1C(=O)COc2ccc(S(=O)(=O)N3CCCCCC3)cc21	–	?	–	–	10µM	–
O=C(O)C1Cc2ccccc2N2CCCC12 (configuration not stated)	–	1.9µM	–	–	?	–
CCN1C(=O)[C@H]2[C@@H](c3ccc(-c4ccc(Cl)c(Cl)c4)cc3)N[C@@](CC(C)C)(C(=O)OC)[C@H]2C1=O	–	4.7µM	–	–	12µM	·
COc1ccc(-c2nc(C(=O)NCCCN3CCOCC3)cc3c2[nH]c2ccccc23)cc1OC	–	5.2µM	–	13µM	?	–
COCCn1c(SC(C(=O)Nc2cc(C)ccc2OC)c2ccccc2)nnc1-c1ccc(Cl)cc1 (configuration not stated)	–	9.3µM	–	–	13µM	?
Cc1[nH]c(=O)[nH]c(=O)c1S(=O)(=O)Nc1cccc([N+](=O)[O-])c1C	–	–	–	–	–	–
Cc1ccc(-c2cc(C(=O)OCC(=O)N(C)c3c(N)n(Cc4ccccc4)c(=O)[nH]c3=O)c3ccccc3n2)o1	–	?	–	–	?	·
COc1ccc(/C=N/Nc2cc(C)nc(-n3nc(C)cc3C)n2)c(OC)c1	–	0.33µM	–	?	1.5µM	–
COc1ccc(CCC(=O)Nc2cccc(S(=O)(=O)N3CCCC3)c2)cc1OC	–	?	–	?	?	·
CNCCc1c(C)n[nH]c1C	–	12µM	–	–	–	–
COC(=O)C1=C(C)N(C)C(C)=C(C(=O)OC)C1c1ccc(C(=O)OC)cc1	–	?	–	–	–	–
COc1ccc(C)cc1NC(=O)CSc1nnc(-c2cc(C)[nH]n2)n1N	–	–	–	–	–	–
Nc1sc2c(c1C(=O)NCCc1ccccc1)CCC2	–	–	–	–	13µM	–
CCOC(=O)C1=C(C)N2C(=C(C#N)[C@@H]1c1ccc(C(=O)OC)cc1)SC[C@@]2(O)C(C)(C)C	–	·	–	?	13µM	–
CC(=O)NC12CC3CC(C1)CC(C(=O)N1CCN(S(=O)(=O)c4ccc(C(C)C)cc4)CC1)(C3)C2	–	12µM	–	–	–	·
SMILES	SARS PLP yeast	Pf growth 96h	AMA1 RON2 block	HCV inh	Pf growth 48h	NS1 inh
N#Cc1ccc(C23CC4(C2)[C@H](CN(CC2CCCCC2)[C@@H]4c2ccccc2)C3c2ccc(C(F)(F)F)cc2)cc1 (some centres not stated)	–	?	·	·	10µM	–
CCCNC(=O)N1[C@H]2CC[C@@H]1C(C(=O)OC)=C(c1ccc(OC(F)(F)F)cc1)C2	–	?	–	?	?	·
COc1ccc(N(CC(=O)Nc2ccccc2C(=O)NCC(C)C)S(C)(=O)=O)cc1	–	–	–	–	–	–
CC(C)=CCc1c([C@@H]2CCc3ccc(O)cc3O2)cc2c(c1O)OC(C)(C)C=C2	·	·	–	14µM	·	·
Cc1ccc(NC(=O)N2CCN(c3ncccc3C(F)(F)F)CC2)cc1	–	13µM	–	?	8.3µM	–
CCOc1ccc(NC(=O)CSc2nc(=O)n(CCCN3CCOCC3)c3c2CCC3)cc1	–	–	–	–	?	·
COc1cccc(-c2csc(N3CCN(C(=S)NCC(C)C)CC3)n2)c1	–	15µM	–	?	13µM	–
COc1ccc(-c2cc(C(=O)Nc3ccc(S(=O)(=O)Nc4onc(C)c4C)cc3)c3ccccc3n2)cc1	–	?	–	–	12µM	–
CC(C)OCCCNc1ncc2c(n1)CC(c1cccs1)CC2=O (configuration not stated)	–	13µM	–	–	?	–
COC(=O)C(O)(c1ccc(N(C)C(=O)c2ccc(Cl)c(Cl)c2)cc1)C(F)(F)F (configuration not stated)	–	–	–	–	–	–
CCOC(=O)CNC(=S)N(Cc1cccs1)C1CCCC1	–	–	–	–	?	–
CCOC(=O)c1c(-c2ccc(-c3ccccc3)cc2)csc1NC(=O)CNCCN(C)C	–	?	–	5.62µM	·	–
COc1cc2c(cc1NC(=O)c1cccc([N+](=O)[O-])c1C)oc1ccccc12	–	–	–	2µM	?	–
COc1ccc(OC)c(NC(=O)CCN2CCN(c3ccccc3OC)CC2)c1	–	?	–	–	?	–
C[n+]1c2n(c3ccccc31)N=C(c1ccccc1)CS2	–	?	–	–	2.1µM	–
CC(C)N(C(=O)[C@H]1C[C@H](CC(=O)NCCC2=CCCCC2)C(=O)N2CCc3c([nH]c4ccc(Cl)cc34)[C@]12C)C(C)C	–	·	–	–	·	·
OCC1(CO)COC(C(Cl)(Cl)Cl)OC1	·	–	·	·	–	·
COC(=O)C1=C(c2ccc(Cl)c(C(F)(F)F)c2)C[C@@H]2CC[C@H]1N2C(=O)NCc1ccco1	–	8.3µM	–	–	?	·
Cc1cc(C)cc(NC(=O)CN(C)CC(=O)N(CC(C)C)c2c(N)n(CC(C)C)c(=O)[nH]c2=O)c1	–	?	–	–	?	·
Cn1ccc(-c2ccccc2)n1	–	1.7µM	–	–	–	·
CCNC(=O)CP(=O)(c1ccccc1)c1ccccc1	–	8.3µM	–	–	–	–
C=CCN(c1ccccc1)S(=O)(=O)c1cccc(C(=O)N(CC)CC(=O)Nc2c(F)cccc2F)c1	–	–	–	·	?	–
CC(C)(C)OC(=O)N1CCC(C(=O)N2CCCCCC2)CC1	–	11.7µM	–	–	–	–
CC1CCCC(C)N1CC(C)(C)NS(=O)(=O)c1ccc(Cl)cc1 (configuration not stated)	–	–	–	–	·	–
O=C(NC1CCN(S(=O)(=O)c2ccccc2C(F)(F)F)CC1)c1ccco1	–	–	–	–	–	–
COc1ccc(Cn2c(=O)[nH]c3cc(C(=O)N4CCN(c5ccccn5)CC4)ccc3c2=O)cc1	–	?	–	–	?	·
COc1ccc(N2CCN(CCCN)CC2)cc1	·	·	–	10µM	·	–
CN(Cc1ccccc1)C(=O)COC(=O)c1cc(NS(=O)(=O)c2cccs2)ccc1O	–	?	–	10µM	–	·
